Laboratory results from PubChem BioAssay AID488857 (Sanford-Burnham Center for Chemical Genomics, 2010).
Screen size: about 1,400 compounds; about 560 (40%) were called active.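 How the source made its calls: active means mean inhibition over duplicate tests at 10 µM above 50%; inactive means the rest.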 The set was probably picked from earlier hits. The list shows a part of the results.

Assay: ASC/caspase-1 reporter retest in S. cerevisiae at one dose, specificity check for NALP1 project (AID 488857)
Conditions: S. cerevisiae ASC/Caspase-1, beta-galactosidase luminescence, 24 h; at 10 µM; active compounds read high

inhibition, inactive:
CCOC(=O)CCCNC(=O)COC(=O)c1ccc(O)cc1 35.5%, CCOC(=O)c1c(C(F)(F)C(F)(F)C(F)(F)C(F)(F)F)n[nH]c1C 25.5%, Cc1ccc(CN2CCN(/N=C/c3cccs3)CC2)cc1 28.2%, COc1ccccc1OCC(=O)N/N=C/C=C/c1ccc([N+](=O)[O-])o1 15.4%, COC(=O)c1c(NC(NC(=O)C(C)C)C(Cl)(Cl)Cl)sc2c1CCC2 (centres undefined) 33.2%, CCCCCCOc1ccc(N2C(=O)CC(N3CCC(C(=O)OCC)CC3)C2=O)cc1 (centres undefined) 45.4%, CC(C)OC(=O)COc1ccc(-c2ccccc2)cc1 47.1%, COC(=O)c1cc(OC)c(OC)cc1NC(=S)N1CCN(c2ccccc2)CC1 39.1%, CNC(=O)C(NC(=O)c1ccccc1)=C(C)C 38.2%, Cc1sc(-c2ccncc2)nc1OC(=O)c1ccccc1 36.9%, O=C(CON=C1c2ccccc2-c2ccccc21)NC12CC3CC(CC(C3)C1)C2 33%, O=C(O)c1ccccc1SC1CC(=O)N(c2ccccc2)C1=O (centres undefined) 34.5%, COc1ccccc1NC(=O)CCN1CCN(Cc2ccccc2)CC1 45.7%, CCn1nccc1C(=O)Nc1ccc(Cl)cn1 34.9%, CC1=CCC2C(=O)N(Cc3ccccc3)C(=O)C2C1 (centres undefined) 33.4%, CCOC(=O)c1c(O)c2cc(Cl)ccc2n(CC)c1=O 40.3%, CC1CN(C(=O)Nc2ccc3c(c2)OCO3)CC(C)O1 (centres undefined) 27.1%, CC1CCCCN1C(=S)Nc1ccc2nc3n(c(=O)c2c1)CCCCC3 (centres undefined) 40.4%, CC(OC(=O)CC(NC(=O)c1ccccc1Cl)c1ccccc1)C(=O)Nc1cccc(Cl)c1Cl (centres undefined) 34.5%, COc1ccc(CNc2nc(C)c([N+](=O)[O-])c(C)c2C#N)cc1 45.5%, CC(/C=N/NC(=O)CCn1nnc2ccccc21)=C\c1ccccc1 42.8%, C/C(=N\NC(=O)c1c[nH]c2ccccc12)c1ccco1 40.6%, COC(=O)c1ccc(C(=O)OC)c(NC(=O)CN2CCN(c3ccccc3OC)CC2)c1 49.2%, O=c1c2c(C(F)(F)F)cc(C(F)(F)F)nc2[nH]n1-c1ccccc1 33%, CCOC(=O)CNC(c1ccccc1)c1cc(Br)ccc1NC(=O)CCN1CCOCC1 (centres undefined) 44.6%, O=C1CN(c2nnnn2-c2ccccc2)CCN1 40.9%, CCOC(=O)C(=O)NNc1ccc(Cl)cc1 42.9%, CN(C)CCN(Cc1ccccc1)c1nccc(N(C)C)c1C#N 26.8%, COCc1cc(=O)[nH]c(/N=C(\N)Nc2cccc(C)c2)n1 25.1%, Cc1cccc(C(=O)NNC(=O)CN2C(=O)c3ccccc3C2=O)c1 32.6%, Cc1sc2nc(SCC(=O)NCc3ccco3)n(Cc3ccccc3)c(=O)c2c1C 23.5%, COc1ccccc1C/C(N)=N/OC(=O)c1cccc([N+](=O)[O-])c1C 41.5%, CN(C)CCNC=C(C(=O)Nc1ccc(Cl)cc1Cl)C(=O)Nc1ccc(Cl)cc1Cl 36%, Cc1nnc(-c2ccccc2)o1 39.7%, Cc1oc(-c2ccccc2Cl)nc1CSc1nc2c(c(=O)[nH]1)CCC2 21.4%, Cc1ccc(NC2(C#N)C(=O)Nc3ccccc32)cc1 (centres undefined) 38.2%, Fc1ccc(Nc2nc(Oc3ccccc3F)nc(N3CCCC3)n2)cc1 41.3%, COc1ccc(OCC#CCNC(C)(C)C)cc1 30.3%, Cn1c(=O)c([N+](=O)[O-])c(-n2cnc3ccccc32)c2ccccc21 14.3%, O=C(COC(=O)C1(c2ccccc2F)CCCC1)N1CCOCC1 27.1%, Cc1c(C(=O)N2CCOCC2)[nH]c2ccc(OCc3ccccc3)cc12 42.6%, CN(C)CCNC(=O)COc1ccc(Cl)cc1Cl 28.3%, COc1ccc(CNCCSc2nnnn2C)cc1OC 40.2%, CCn1c(C)[n+](CC(O)COCC2CC=CCC2)c2ccccc21 (centres undefined) 41.3%, Fc1ccc(NC(=S)N2CCSC2c2cccs2)cc1 (centres undefined) 25.8%, CCN1CCN(C(=O)N[C@@H](C(=O)N[C@@H]2C(=O)N3[C@@H]2SC(C)(C)[C@@H]3C(=O)O)c2ccccc2)C(=O)C1=O 39.1%, O=C(CCN1CCc2ccccc2C(c2ccccc2)C1)c1ccc2c(c1)OCCO2 (centres undefined) 24.4%, COc1ccccc1C(=O)Nc1nc2nc(-c3ccccc3)cc(=O)n2[nH]1 15.4%, CCOC(=O)N1CCC(=NNS(=O)(=O)c2cccc([N+](=O)[O-])c2)CC1 31.6%, CCN(CC)CCCOc1ccc(Cl)c(Cl)c1 39.4%, Cc1nc2c(=O)n(C)c(=O)n(C)c2nc1Cl 25.6%, O=C(CCCN1C(=O)c2ccccc2C1=O)Oc1ccc(Cl)cc1 31.9%, COCCNC(=O)c1ccc(C)c(S(=O)(=O)Nc2ccc(C)cc2)c1 27.9%, Cc1[nH]c2ccccc2c1C(=O)CSc1nc2ncc(Cl)cc2[nH]1 36.2%, CC(C)NC(=O)c1ccc(COCC(F)(F)F)cc1 36.5%, CCOC(=O)c1cnc2ccccc2c1Nc1cc(C(=O)O)ccc1C 28.2%, Cc1c(C(=O)NCC2COc3ccccc3O2)oc2ccc(S(=O)(=O)N3CC(C)CC(C)C3)cc12 (centres undefined) 30.4%, CCN(c1cccc(C)c1)S(=O)(=O)c1cccc(C(=O)O)c1 32.3%, CC1=CC(C)(C)Nc2ccc(OC(=O)C(C)N3C(=O)c4ccccc4C3=O)cc21 (centres undefined) 39.1%, C=CCCCCc1nc2ccccc2c(=O)n1N 36.1%, Cc1nc2ccc(NC(=O)c3cc([N+](=O)[O-])cc([N+](=O)[O-])c3Cl)cc2s1 42.2%, CCC(C)(C)NCC(=O)Nc1ccc(OC(F)(F)F)cc1 27.4%

inhibition, active:
CC1=NNC(=O)/C1=C\c1cn(-c2ccccc2)nc1-c1cccs1 89.6%, CN(C)c1ccc(N2C(=O)CC(Sc3ccccc3C(=O)O)C2=O)cc1 (centres undefined) 59.8%, O=[N+]([O-])c1cc(S(=O)(=O)N2CCCCCC2)ccc1F 86.2%, Nc1nc(NCc2ccco2)nc(N2CCCCCC2)c1[N+](=O)[O-] 62.4%, CCCCCOc1ccc(Br)cc1/C(C)=N/NC1=NCCN1 78.4%, O=C(CCSCc1cccc(Cl)c1)NCCc1ccccc1 64.2%, Cc1cc(C(=O)COC(=O)c2ccc[nH]c2=O)c(C)n1-c1ccc(F)cc1 52.3%, Clc1ccc(OCCN2CCCCC2)cc1Cl 57.7%, COc1ccccc1C(C[N+](=O)[O-])c1c(N)n(C)c(=O)n(C)c1=O (centres undefined) 99.8%, CCN(C(=O)c1ccco1)c1nnc(-c2ccc(OC)cc2)s1 51%, C=CCSc1nsc(NC(=O)Nc2ccc(F)cc2)n1 98.9%, CC1CC1C(=O)Nc1nc(-c2ccccc2)cs1 (centres undefined) 68.5%, COC(=O)c1ccc(Oc2ccc(S(=O)(=O)N3CCCCC3)cc2N)cc1 97.8%, CN(C)CCCN(C(=O)CCS(=O)(=O)c1ccccc1)c1nc2cc3c(cc2s1)OCO3 70.2%, CC(C)CN=C(NS(=O)(=O)c1ccccc1)C(Cl)(Cl)Cl 51.1%, O=C(NC(=S)Nc1cccnc1)c1cc2ccccc2o1 69.7%, O=C1c2ccccc2C(=O)c2cc(NC(=O)C3CC3)ccc21 51.6%, COc1cc(NC(=O)c2cccs2)cc(OC)c1 82%, Cc1cc(Nc2ccccc2)nn1C(=O)c1ccccc1 58%, OC(CNCCc1ccc(C(F)(F)F)cc1)COc1cccc2ccccc12 (centres undefined) 59.9%, CC1CCCN(CCOCCOc2ccc(Br)cc2Cl)C1 (centres undefined) 59.5%, CCOc1ccc(/C=C/C(=O)c2ccccc2)cc1OC 55.5%, COc1ccc(-c2nc(N)n(S(=O)(=O)c3ccc(C)cc3)n2)cc1 63.5%, O=C(C[n+]1ccc(C(=O)N/N=C/c2ccc(OCc3ccccc3)cc2)cc1)c1ccccc1 54.6%, COc1ccc(CCN(C)C2CC(=O)N(c3ccccc3)C2=O)cc1OC (centres undefined) 51%, CCOC(=O)c1c(/N=C/c2cc(OC)cc([N+](=O)[O-])c2O)sc(C)c1C 65.7%, CCN(CC)c1ccc(N=Cc2ccc([N+](=O)[O-])o2)cc1 69.8%, Cc1ccc(Oc2ccccc2/C=N/O)cc1 51.9%, Cc1ccccc1Cn1c(=N)n(CC(=O)c2ccc([N+](=O)[O-])cc2)c2ccccc21 53.6%, COc1cc(/C=C/C(=O)c2ccc(Cl)s2)cc(OC)c1O 63.6%, CSc1ccc(S(=O)(=O)NCc2ccc(C)cc2)cc1 56%, CCOC(=O)c1cccnc1SCC(=O)NCc1ccccc1 54.2%, Cc1cc(C)cc(OCc2nnc(SCC(=O)OC(C)C)o2)c1 61.5%, O=C(NCCc1csc(-c2ccccc2)n1)c1ccc(Br)o1 62.4%, Cc1sc(N)nc1-c1ccc(Oc2ccccc2)cc1 76.5%, COC(=O)/C=C/C(=O)N1CCN(c2cccc(Cl)c2)CC1 62.8%, COc1cccc(-c2nn(C)c3sc(C(=O)N4CCOCC4)cc23)c1 51.4%, Cc1nc(N)sc1N=Nc1ccc(Br)cc1 68.5%, CCN1/C(=C/c2ccc3cc(C)ccc3[n+]2CC)Sc2ccccc21 100%, Cc1ccc(C(=O)NCCc2cccc(Cl)c2)cc1[N+](=O)[O-] 73.5%, Cc1nn(-c2ccccc2)c(Cl)c1/C=C(\C#N)C(=O)NC(C)C 68.6%, COc1ccccc1N1CCN(CCCCOc2cccc3ccccc23)CC1 63.3%
